Test results reported in PubChem BioAssay (Tox21).
Inconclusive results are not listed. Active and inactive are the calls of the source. Unless noted, the call rests on the fitted dose curve; in most records, active means well fitted curve in the direction sought with a large enough effect in the repeat runs; inconclusive means weak or mixed curves; inactive means flat fitted curve, though single readings scatter.

Key:
[1] = qHTS assay to test for compound auto fluorescence at 535 nm (green) in HEK293 cells (AID 720680)
[2] = qHTS assay to test for compound auto fluorescence at 460 nm (blue) in HEK293 cell free culture (AID 720681)
Method in brief: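 Blue fluorescence (Ex 405/Em 460 nm, triamterene-equivalent) was read immediately after pin transfer of compound or DMSO into medium (DMEM, 10% FBS) without cells.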

[3] = qHTS assay to test for compound auto fluorescence at 535 nm (green) in HEK293 cell free culture (AID 720682)
Method in brief: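 Each library compound, or DMSO control, is added by pintool to medium alone, comprising DMEM and 10% FBS. Emission at 535 nm following 485 nm excitation is quantified against fluorescein.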

[4] = qHTS assay to test for compound auto fluorescence at 590 nm (red) in HEK293 cell free culture (AID 720683)
Method in brief: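 Red-channel autofluorescence of compounds in culture medium (DMEM, 10% FBS), no cells, measured at 540/590 nm. Rose Bengal sodium is the reference fluorophore for equivalence.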

[5] = qHTS assay to test for compound auto fluorescence at 590 nm (red) in HepG2 cell free culture (AID 720684)
Method in brief: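 Steps: dispense MEM/10% FBS medium, no cells; pin compound or DMSO vehicle; read red channel, Ex/Em 540/590 nm. Output given as Rose Bengal sodium equivalents.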

[6] = qHTS assay to test for compound auto fluorescence at 535 nm (green) in HepG2 cell free culture (AID 720686)
[7] = qHTS assay to test for compound auto fluorescence at 460 nm (blue) in HepG2 cells (AID 720687)
Method in brief: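 Blue-channel autofluorescence (Ex/Em 405/460 nm, triamterene-equivalent) was measured after 1 hr compound exposure at 37 C, 5% CO2. Cells were HepG2, plated overnight at 37 C in MEM plus 10% FBS.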

[8] = qHTS assay to test for compound auto fluorescence at 460 nm (blue) in HepG2 cell free culture (AID 720685)
Method in brief: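 Compound (23 nL) or DMSO pinned into cell-free MEM with 10% FBS; blue fluorescence read at 405/460 nm excitation/emission, expressed as auto-fluorescence equivalency to triamterene.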

[9] = molecular target: Glucocorticoid receptor (Homo sapiens) (UniProt P04150); assay: qHTS assay to identify small molecule agonists of the glucocorticoid receptor (GR) signaling pathway (AID 720691; active means well fitted activation curve with a large enough effect in the signal ratio in the repeat runs, not every such curve was filed as active; the % refers to the signal ratio)
Method in brief: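 qHTS in GR-bla HeLa cells: 4 h settling at 37 C/5% CO2, 18 h compound incubation at 37 C, 2 h LiveBLAzer B/G FRET substrate at room temperature, fluorescence intensity measured.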

[10] = molecular target: Glucocorticoid receptor (Homo sapiens) (UniProt P04150); assay: qHTS assay to identify small molecule antagonists of the glucocorticoid receptor (GR) signaling pathway (AID 720692; active means well fitted inhibition curve with a large enough effect in the signal ratio in the repeat runs, not every such curve was filed as active; the % refers to the signal ratio)
Method in brief: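 Inhibition of glucocorticoid signalling is measured in HeLa cells with a GRE-controlled beta-lactamase reporter; cells are co-treated with compound and 5 nM dexamethasone (final) for 18 h before FRET substrate readout.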
On the % scale 0 is the no-effect control and ±100 the full control effect.

Chain of Glucocorticoid receptor (Homo sapiens) (P04150 whole entry, looked up): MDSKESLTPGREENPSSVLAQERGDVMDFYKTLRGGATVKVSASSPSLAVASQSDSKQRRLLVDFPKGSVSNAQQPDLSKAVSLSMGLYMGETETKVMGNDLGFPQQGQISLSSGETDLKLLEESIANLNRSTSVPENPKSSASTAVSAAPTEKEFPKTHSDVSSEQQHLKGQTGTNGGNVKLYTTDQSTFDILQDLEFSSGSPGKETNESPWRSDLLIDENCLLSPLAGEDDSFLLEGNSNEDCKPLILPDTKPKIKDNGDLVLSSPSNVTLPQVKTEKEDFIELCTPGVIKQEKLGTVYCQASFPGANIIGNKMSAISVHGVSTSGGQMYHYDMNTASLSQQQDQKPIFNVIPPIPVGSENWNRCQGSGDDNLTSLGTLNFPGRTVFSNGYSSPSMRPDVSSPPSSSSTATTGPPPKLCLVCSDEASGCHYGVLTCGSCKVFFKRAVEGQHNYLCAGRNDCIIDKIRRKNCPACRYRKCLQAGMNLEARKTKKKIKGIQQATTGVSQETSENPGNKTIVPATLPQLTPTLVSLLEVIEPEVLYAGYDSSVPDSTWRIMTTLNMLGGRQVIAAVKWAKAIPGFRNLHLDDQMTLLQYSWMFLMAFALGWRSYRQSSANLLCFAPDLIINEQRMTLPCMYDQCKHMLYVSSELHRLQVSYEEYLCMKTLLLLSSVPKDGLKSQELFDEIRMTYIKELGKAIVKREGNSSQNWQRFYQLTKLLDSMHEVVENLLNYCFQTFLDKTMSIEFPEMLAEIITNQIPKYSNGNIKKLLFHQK

O=P(O)(O)c1ccccc1
inactive: outcome [1] | outcome [2] | outcome [3] | outcome [4] | outcome [5] | outcome [6] | outcome [7]

COc1cccc(C=O)c1
inactive: outcome [1] | outcome [2] | outcome [3] | outcome [4] | outcome [8] | outcome [6] | outcome [7] | Potency [9] | Potency [10]

CNC(=O)Oc1ccccc1C(C)C
inactive: outcome [1] | outcome [2] | outcome [3] | outcome [4] | outcome [5] | outcome [8] | outcome [7] | Potency [9] | Potency [10]

CC(=O)CN(CC(C)=O)N=O
inactive: outcome [1] | outcome [2] | outcome [3] | outcome [4] | outcome [5] | outcome [6] | Potency [9]

CC(O)CCl (stereo unspecified)
inactive: outcome [1] | outcome [2] | outcome [3] | outcome [4] | outcome [8] | outcome [6] | outcome [7] | Potency [9] | Potency [10]

O=C(O)C(F)(F)C(F)(F)C(F)(F)C(F)(F)C(F)(F)C(F)(F)F
inactive: outcome [1] | outcome [2] | outcome [3] | outcome [4] | outcome [8] | outcome [7]

CON(C)C(=O)Nc1ccc(Br)c(Cl)c1
inactive: outcome [1] | outcome [2] | outcome [3] | outcome [4] | outcome [5] | outcome [6] | outcome [7] | Potency [9]

Clc1nc(Cl)nc(Nc2ccccc2Cl)n1
inactive: outcome [1] | outcome [2] | outcome [3] | outcome [4] | outcome [5] | outcome [8] | Potency [9] | Potency [10]

CCCC(C)C1(CC)C(=O)N=C(S)NC1=O (stereo unspecified)
inactive: outcome [1] | outcome [2] | outcome [3] | outcome [4] | outcome [5] | outcome [6] | outcome [7] | Potency [9] | Potency [10]

Cc1cccc2sc3nncn3c12
inactive: outcome [1] | outcome [2] | outcome [3] | outcome [4] | outcome [8] | outcome [7]

CCN[C@@H](C)Cc1ccccc1
inactive: outcome [1] | outcome [2] | outcome [3] | outcome [4] | outcome [8] | outcome [6] | outcome [7] | Potency [9] | Potency [10]

COP(=O)(O)OC
inactive: outcome [1] | outcome [2] | outcome [3] | outcome [4] | outcome [5] | outcome [8] | outcome [7] | Potency [9] | Potency [10]

C[C@@H](N)[C@@H](O)c1ccccc1
inactive: fluorescence, % of fluorescein [1] 0.072% [at 18.6 µM] | fluorescence, % of fluorescent control [2] -0.0641% [at 18.6 µM] | activity change [3] -0.0136% [at 18.6 µM] | fluorescence, % of fluorescent control [4] 0.0965% [at 18.6 µM] | fluorescence, % of Rose Bengal [5] 0.843% [at 18.6 µM] | fluorescence, % of fluorescein control [6] 0.0244% [at 18.6 µM] | fluorescence, % of fluorescent control [7] -0.0421% [at 18.6 µM] | Potency [9] | Potency [10]

CCCOc1nn(C(=O)NS(=O)(=O)c2ccccc2C(=O)OC)c(=O)n1C
inactive: outcome [1] | outcome [2] | outcome [3] | outcome [4] | outcome [5] | outcome [8] | Potency [9] | Potency [10]

O=CCCl
inactive: outcome [1] | outcome [2] | outcome [3] | outcome [4] | outcome [8] | outcome [6] | outcome [7] | Potency [9] | Potency [10]

O=C1CC(=O)NC(=O)N1
inactive: outcome [1] | outcome [2] | outcome [3] | outcome [4] | outcome [5] | outcome [7] | Potency [9] | Potency [10]

CCOP(=S)(OCC)SCCl
inactive: outcome [1] | outcome [2] | outcome [3] | outcome [4] | outcome [5] | outcome [8] | outcome [7] | Potency [9] | Potency [10]

CCCCCCC1CCOC1=O (stereo unspecified)
inactive: outcome [1] | outcome [2] | outcome [3] | outcome [4] | outcome [5] | outcome [6] | outcome [7] | Potency [9] | Potency [10]

CC(=O)OCC1=C(C(=O)O)N2C(=O)[C@@H](N)[C@H]2SC1
inactive: fluorescence, % of fluorescein [1] -0.0094% [at 18.6 µM] | fluorescence, % of fluorescent control [2] -0.0418% [at 18.6 µM] | activity change [3] 0.0026% [at 18.6 µM] | fluorescence, % of fluorescent control [4] 0.162% [at 18.6 µM] | fluorescence, % of fluorescent control [8] -0.0695% [at 18.6 µM] | fluorescence, % of fluorescent control [7] 0.185% [at 18.6 µM] | Potency [9] | Potency [10]

C[C@]12C=CC(=O)C=C1CC[C@@H]1[C@@H]2CC[C@@]2(C)[C@H]1CC[C@]2(C)O
inactive: outcome [1] | outcome [2] | outcome [3] | outcome [4] | outcome [5] | outcome [6] | outcome [7]

CCCOC(=O)Cc1ccc(OCC(=O)N(CC)CC)c(OC)c1
inactive: outcome [1] | outcome [2] | outcome [3] | outcome [4] | outcome [5] | outcome [6]

COc1ccc(CN2CCNCC2)c(OC)c1OC
inactive: fluorescence, % of fluorescein [1] 0.0001% [at 18.6 µM] | fluorescence, % of fluorescent control [2] -0.0368% [at 18.6 µM] | activity change [3] -0.0737% [at 18.6 µM] | fluorescence, % of fluorescent control [4] -0.395% [at 18.6 µM] | fluorescence, % of fluorescent control [8] -0.057% [at 18.6 µM] | fluorescence, % of fluorescein control [6] -0.137% [at 18.6 µM] | fluorescence, % of fluorescent control [7] -0.0322% [at 18.6 µM] | Potency [9] | Potency [10]

CCC(=O)c1ccc(Cl)cc1
inactive: outcome [1] | outcome [2] | outcome [3] | outcome [4] | outcome [5] | outcome [6] | outcome [7] | Potency [9] | Potency [10]

CCOc1cc(OP(=S)(OC)OC)nc(CC)n1
inactive: outcome [1] | outcome [2] | outcome [3] | outcome [4] | outcome [8] | outcome [7] | Potency [9] | Potency [10]

CC[C@@H](CO)NC(=O)[C@@H]1C=C2c3cccc4c3c(cn4C)C[C@H]2N(C)C1
inactive: outcome [1] | outcome [2] | outcome [3] | outcome [5] | outcome [8] | outcome [6]

C#CC(C)(C)O
inactive: outcome [1] | outcome [2] | outcome [3] | outcome [5] | outcome [8] | outcome [6] | outcome [7]

CC(C)C(C)(N)C#N (stereo unspecified)
inactive: outcome [1] | outcome [2] | outcome [3] | outcome [6] | Potency [9] | Potency [10]

COC(=O)c1ccccc1CS(=O)(=O)NC(=O)Nc1nc(OC)cc(OC)n1
inactive: outcome [1] | outcome [2] | outcome [3] | outcome [4] | outcome [8] | outcome [7] | Potency [9] | Potency [10]

CCN(CC)C1CCCCC1
inactive: outcome [1] | outcome [2] | outcome [3] | outcome [5] | outcome [8] | outcome [6] | outcome [7] | Potency [9] | Potency [10]
